Compound activity deposited in PubChem BioAssay by National Center for Advancing Translational Sciences (NCATS).
Only a selection was taken, and hits are over-represented in it overall.
PI4K2A block – qHTS for small molecular inhibitors of PI4K2A | activity change, negative = inhibition, % at 76.9 µM | purified PI4K2A, ADP-Glo luminescence, 1 h; active compounds read low | AID 1346378, 2018 | Phosphatidylinositol 4-kinase type 2-alpha (Homo sapiens), Q9BTU6 | actives 0.13% (n = 420,000); in the data active = activity change below about -50%; inconclusive = mostly about -30% to -49%;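 also: -100% = wells without enzyme as full effect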
Target sequence (Q9BTU6 whole entry, looked up): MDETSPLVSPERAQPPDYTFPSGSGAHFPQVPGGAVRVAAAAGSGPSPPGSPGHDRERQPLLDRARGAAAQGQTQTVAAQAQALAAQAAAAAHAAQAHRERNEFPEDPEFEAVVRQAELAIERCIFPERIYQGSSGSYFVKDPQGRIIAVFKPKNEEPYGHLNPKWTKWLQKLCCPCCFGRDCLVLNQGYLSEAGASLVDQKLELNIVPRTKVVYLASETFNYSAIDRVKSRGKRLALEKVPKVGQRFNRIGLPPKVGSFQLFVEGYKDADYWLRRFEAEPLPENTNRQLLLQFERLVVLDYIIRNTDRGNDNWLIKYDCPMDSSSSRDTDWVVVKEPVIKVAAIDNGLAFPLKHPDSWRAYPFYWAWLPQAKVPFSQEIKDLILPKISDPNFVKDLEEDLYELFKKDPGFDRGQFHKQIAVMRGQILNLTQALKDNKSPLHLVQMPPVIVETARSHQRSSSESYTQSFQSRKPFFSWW
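PI4K2A activity was measured by ADP-Glo luminescence: enzyme (4 ug/mL stock) and phosphatidylinositol (1.2 mM stock) in Tris pH 7.5/MgCl2/EGTA/Triton X-100 buffer were reacted with ATP (300 microM stock) for one hour at ambient temperature.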
Pin1 inhibitor – qHTS Assay to Find Inhibitors of Pin1; Potency, µM (series often up to 115 µM), for the others: at the highest dose activity, negative = inhibition, most hits filed as inhibitors; actives 0.009% (n = 390,000); Pin1 FP peptide displacement, HiFluor488, 10 min; active = well fitted inhibition curve with a large enough effect in the polarisation, with a control signal flat, not every such curve was filed as active; inconclusive = small, poorly fitted or top-dose-only effect, or effect the other way, or a change in a side signal; inactive = no such curve, though single readings can be large or run the other way; the % refers to the polarisation; also: potency is read from the fitted curve at half-maximal effect
Target sequence (Q13526 whole entry, looked up): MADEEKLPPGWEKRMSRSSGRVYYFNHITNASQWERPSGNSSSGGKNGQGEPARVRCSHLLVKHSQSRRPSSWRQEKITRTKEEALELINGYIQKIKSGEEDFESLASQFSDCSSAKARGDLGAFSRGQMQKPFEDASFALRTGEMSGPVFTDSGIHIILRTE
PGK inhibitor – qHTS Assay to Find Inhibitors of Phosphoglycerate Kinase; Phosphoglycerate kinase, glycosomal (Trypanosoma brucei brucei), P07378; PGK/GAPDH coupled, Kinase-Glo luminescence, 60 min; Potency, µM (top dose mostly 57.5 µM), for the others: top-dose activity change, negative = inhibition, usual class: inhibitors; actives 0.043% (n = 380,000); AID 602233, 2012; also: potency is read from the fitted curve at half-maximal effect; nearly all actives have a fitted effect of over 60% in size
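Recombinant glycosomal PGK reaction used 1,3-bisphosphoglycerate generated in-well by GAPDH (100nM final) in 100mM TEA pH 7.6, 5mM MgCl2, 0.01% Tween-20. After 60 minutes at room temperature, ATP was read by Kinase-Glo Plus luminescence end-point.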
PI5P4K alpha inh – qHTS for Inhibitors of phosphatidylinositol 5-phosphate 4-kinase (PI5P4K); Phosphatidylinositol 5-phosphate 4-kinase type-2 alpha (Homo sapiens), P48426; PI5P4Kalpha enzyme, ADP-Glo luminescence, 60 min; active compounds read low; max response, %; actives 1.2% (n = 330,000); active = max response of -50% or lower; inconclusive = between -30% and -50%; inactive = -30% or higher; also: value at the top dose of about 77 µM
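PI5P4Kalpha ADP-Glo assay; 5 microM ATP final; 60 min RT reaction; HEPES pH 7.4/EGTA/CHAPS, 5% DMSO; controls lacking substrate or enzyme; luminescent end-point.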
Tb PFK inh – qHTS Assay to Find Inhibitors of T. brucei phosphofructokinase | Potency, µM (titrated, usually from 57.5 µM), inactives show top-dose activity, negative = inhibition, actives largely listed as inhibitors | actives 0.17% (n = 330,000) | ATP-dependent 6-phosphofructokinase (Trypanosoma brucei brucei), O15648 | T. brucei PFK, ADP-Glo luminescence;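 also: potency is read from the fitted curve at half-maximal effect; 0% = uninhibited 1x PFK enzyme wells and -100% = no-enzyme wells; nearly all actives have a fitted effect of over 60% in size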
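Activity is normalized to no-enzyme wells (full inhibition) and 1.25 nM enzyme wells (no inhibition). Reaction: 0.5 mM F6P, 0.1 mM ATP, 45 min RT, ADP-Glo luminescence; concentration-response curves fitted and classed by quality.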
* = called active by the depositor; i = inactive; ? = inconclusive; . = no result given; [ ] = remark or other dose. Unless noted, calls follow the shape of the dose curve; as a rule, active = well fitted curve in the direction sought with a large enough effect; inconclusive = small, poorly fitted or top-dose-only effect, or another doubt; inactive = no such curve, though single readings can be large; an effect the other way counts as inactive or inconclusive. Unless noted, % is scaled to controls: 0 for no effect and ±100 for the full control effect.

SMILES	PI4K2A block	Pin1 inhibitor	PGK inhibitor	PI5P4K alpha inh	Tb PFK inh
CN1/C(=C\C=C2/SC(=S)NC2=O)C(C)(C)c2ccccc21	-9.0	?	-16.3%	-76.7*	1.9%
Cc1ccc(-c2cnc(N3CCC(C(N)=O)CC3)s2)cc1	.	5.8%	.	.	.
Cc1ccc(-c2ccc(/C=C3/NC(=O)NC3=O)o2)cc1[N+](=O)[O-]	-3.8	?	5.6%	-10.3	15.5%
O=C(O)C1OC(Oc2c(-c3ccc(O)c(O)c3)oc3cc(O)cc(O)c3c2=O)C(O)C(O)C1O (stereo not given)	-4.0	?	25.1µM*	?	?
CCC(NC(=O)CN1CCN(c2cccc(OC)c2)CC1)c1ccccc1 (stereo not given)	3.1	.	.	.	.
CC1COCC(C)N1C1=C(Cl)C(=O)c2ccccc2C1=O (stereo not given)	-16.5	2.3%	2.6%	-69.7*	.
O=C(COCc1ccccc1)N1CCC(Oc2cccnc2)CC1	-0.1	.	.	.	.
Nc1c(O)ccc2c1C(=O)c1ccccc1C2=O	-22.7	?	?	-56.9*	-22.3%
COc1ccc(/C=C2/SC(=S)N(Cc3ccccc3)C2=O)cc1O	0.4	12.3%	-1.2%	4.4	-23.2%
Clc1ccc(N=c2ssnc2Cl)nc1	-17.3	-2.2%	0.6%	-22.6	2.4%
O=Nc1ccc(NOC(=O)c2ccccc2Br)cc1	?	9.6%	-7.4%	-0.2	-1.8%
CCCCCNC(=O)C(c1ccc(C(F)(F)F)cc1)n1c(=O)c(-c2ccco2)nc2ccccc21 (stereo not given)	-3.9	.	.	-60.2*	.
CCCCCCCCCCCC1=C(O)C(=O)C=C(O)C1=O	-11.7	28.2µM*	-7.3%	-62.4*	.
COC(=O)c1ccc(N2CCc3ccccc32)c([N+](=O)[O-])c1	6.3	3.4%	-3.8%	-15.2	1.8%
COc1ccc(-c2ccc3ncnc(NCc4ccc(C)o4)c3c2)cc1OC	.	1.7%	.	.	.
C/C(=N\NC(=O)c1cc2ccccc2cc1O)c1ccccn1	0.4	?	-1.2%	-53.5*	-10.0%
Nc1nc(-c2ccccc2)c(CCCOc2ccc(NC(=O)CBr)cc2)c(=O)[nH]1	-9.7	8.4%	i	-59.5*	.
Cc1c(Br)c(=O)oc2c(Br)c(O)c(O)cc12	-2.9	?	?	-62.9*	?
O=C(N/N=C/c1cc(Cl)cc([N+](=O)[O-])c1O)NC12CC3CC(CC(C3)C1)C2	-4.7	.	11.2µM*	-69.0*	-2.6%
O=C1Cc2cc(S(=O)(=O)N3CCN(c4ccc(Cl)cc4)CC3)ccc2N1	.	-7.8%[230 µM]	.	.	.
Cc1cc(C=O)c(C)n1-c1ccc(Cl)c(C(=O)O)c1	-4.6	?	?	-53.7*	?
C=CCNc1nc(NCC=C)nc(N2CCN(C(c3ccc(F)cc3)c3ccc(F)cc3)CC2)n1	0.3	.	.	.	.
Cn1nnc(-c2ccc(OCc3ccccc3F)cc2)n1	-56.3*	-1.9%	-13.4%	0.1	-12.5%
Cc1cc(N2C(=O)C(O)=C(C(=O)c3cc4ccccc4o3)C2c2ccc(Br)cc2)no1 (stereo not given)	3.2	-14.2%	8.8%	-66.6*	1.3%
Cc1cc(C)c(C)c(S(=O)(=O)N2CCN(S(=O)(=O)c3ccc4c(c3)OCCO4)CC2)c1C	.	1.3%	.	.	.
SMILES	PI4K2A block	Pin1 inhibitor	PGK inhibitor	PI5P4K alpha inh	Tb PFK inh
O=C(O)c1cccc(-c2ccc(/C=N/Nc3ccc([N+](=O)[O-])cc3)o2)c1	-4.2	?	-2.8%	-20.6	-3.1%
O=c1[nH]c2ccc(S(=O)(=O)N3CCN(S(=O)(=O)c4ccc5c(c4)OCCO5)CC3)cc2[nH]c1=O	.	1.1%	.	.	.
CCn1c(N)nc2c1c(=O)n(C)c(=O)n2C	2.2	3.7%	-4.3%	-0.7	0.0%
CN1C(=CC=C2C=C(I)C(=O)C(I)=C2)C(C)(C)c2ccccc21	-8.6	199.4%	?	-26.8	-8.7%
O=c1[nH]c(=O)n([C@H]2CCCO2)cc1F	1.6	.	.	.	.
COc1ccc(C2Nc3ccccc3C(=O)N2Cc2ccccc2)cc1COc1cccc(Cl)c1 (stereo not given)	.	18.8%	.	.	.
O=C1CC(/C=C/c2ccccn2)=Nc2ccccc2N1	-10.7	?	-8.7%	5.1	1.9%
COc1cc(/C=N/NC(N)=O)cc([N+](=O)[O-])c1O	-2.7	?	-6.0%	-55.7*	0.3%
CC(C)(C)c1[nH]nc2c1C(c1cccnc1)C(C#N)=C(N)O2 (stereo not given)	-5.7	8.4%	-3.1%	.	-0.5%
Cc1nc(Nc2ccc(C(=O)O)cc2)nc(Nc2ccc(C(=O)O)cc2)c1[N+](=O)[O-]	-10.4	-23.9%	-5.9%	-56.4*	6.3%
CC(=Cc1ccccc1)C=C1SC(=S)N(CCCC(=O)Nc2ccc(C(=O)O)cc2)C1=O	-6.8	.	.	?	.
Cc1c(N=C2C=CC(=O)c3ccccc32)c(=O)n(-c2ccccc2)n1C	-13.8	-16.0%	-0.7%	-61.6*	-1.1%
Cc1[nH]nc2c1C(c1ccsc1)C(C#N)=C(N)O2 (stereo not given)	0.4	-0.7%	-7.9%	-59.7*	-10.0%
CCSc1nnc(-c2ccco2)n1C	-6.1	.	.	.	.
Nc1ccc(Nc2nc3ccccc3[nH]2)cc1	-4.1	.	i	-52.2*	-1.9%
CC1(C)CCN2CCC(C)(C)c3c(O)ccc1c32	-11.3	?	8.2%	-54.5*	13.6%
Cc1nn(-c2ccccc2)c(N2CCCCC2)c1/C=N/NC(=O)c1ccncc1	0.0	1.8%	5.1%	-14.9	-12.6%
COc1cc(/C=N/NC(=O)C(Cc2c[nH]c3ccccc23)NC(=O)OCc2ccccc2)cc([N+](=O)[O-])c1O (stereo not given)	-7.9	.	-13.4%	-79.1*	17.2%
O=[S+]([O-])(c1ccc2c(c1)OCCO2)N1CCN([S+](=O)([O-])c2ccc(F)cc2Cl)CC1	.	1.4%	.	.	.
Nc1ccc([N+](=O)[O-])c(C(F)(F)F)c1	1.2	.	.	.	.
O=[S+]([O-])(c1ccc2c(c1)OCCO2)N1CCN([S+](=O)([O-])c2c(F)cc(F)cc2Br)CC1	.	-2.8%	.	.	.
COc1cc(/C=C2/C(=O)c3cccc([N+](=O)[O-])c3C2=O)c(Br)cc1O	-23.0	-27.0%	-15.8%	-60.5*	?
NNC(=S)Nc1cccc(-c2n[nH]c(=S)o2)c1	-0.4	?	-11.4%	-75.9*	0.5%
N#Cc1c(Cl)nsc1NC(=O)c1ccccc1	-7.2	2.7%	-9.1%	-53.8*	-0.6%
CC1=C(C(=O)OCC(Br)(Br)Br)C(c2ccc(Br)cc2)NC(=O)N1CCCC(=O)O (stereo not given)	.	.	.	.	4.0%
